Source: PubChem (National Center for Advancing Translational Sciences (NCATS))
Compounds with a hit are over-represented: about 10% of the library has one in this group of screens.
BAZ2B block: qHTS Assay for Inhibitors of BAZ2B. 360,000 tested, 4.4% active. Bromodomain adjacent to zinc finger domain protein 2B (Homo sapiens), Q9UIF8. AID 504333, 2011. Potency, µM (highest dose often 114 µM), hits mostly inhibitors. AlphaScreen BAZ2B-H3K14Ac peptide displacement; also: nearly all actives have a fitted effect of over 60% in size
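AlphaScreen displacement: compounds (up to 110uM) incubated 30 min at room temperature with a preformed 50 nM BAZ2B/50 nM biotinylated H3K14Ac peptide complex in PBS pH 7.4 with Tween-20. Donor and acceptor beads at 10 ug/mL final added, 20 min light-protected before reading.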
HP1b chromo inh: HTS for Inhibitors of HP1-beta Chromodomain Interactions with Methylated Histone Tails. Chromobox protein homolog 1 (Homo sapiens), P83916. AlphaScreen HP1-beta / biotin-H3K9me3 peptide binding. Potency, µM (titrated, usually from 114 µM), hits mostly inhibitors. 390,000 tested, 0.56% active; also: nearly all actives have a fitted effect of over 70% in size
Target sequence (P83916 whole entry, looked up): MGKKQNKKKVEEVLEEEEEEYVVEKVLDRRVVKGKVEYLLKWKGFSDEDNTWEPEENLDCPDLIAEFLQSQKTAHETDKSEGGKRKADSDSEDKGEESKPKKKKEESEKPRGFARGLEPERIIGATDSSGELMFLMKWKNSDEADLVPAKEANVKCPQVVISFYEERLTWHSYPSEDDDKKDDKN
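AlphaScreen: HP1-beta (50 nM) preformed 30 min with biotin-H3(1-18)K9me3 peptide (50 nM) in PBS pH 7.4, 0.01% Tween-20. Compound added for 30 min at RT, then streptavidin donor/nickel chelate acceptor beads (10 ug/mL) for 30 min.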
Six1-Eya2 inh: qHTS Assay for Inhibitors of the Six1/Eya2 Interaction; 360,000 tested, 0.56% active; AlphaScreen GST-Six1/His-Eya2 binding, biochemical; active compounds read low; Homeobox protein SIX1 (Homo sapiens) + Protein phosphatase EYA2 (Homo sapiens), …; activity change, % (concentration not given with the values); in the data active = activity change below about -65%; inconclusive = mostly about -30% to -63%
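AlphaScreen with GST-Six1 and His-Eya2 (5X mix: 250 nM and 500 nM), glutathione donor and nickel acceptor beads; buffer 50 mM Tris pH 8.0, 300 mM NaCl, 1 mM TCEP; 1 h at 37 C in the dark.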
CtBP-E1A blk: qHTS Assay for Inhibitors of the CtBP/E1A Interaction | CtBP / adenovirus E1A interaction (AlphaScreen) | AlphaScreen GST-E1A/His-CtBP binding, 1536-well; active compounds read low | activity change, % (no concentration beside the values) | 340,000 tested, 0.49% active | AID 651724, 2012; in the data active = activity change below about -65%; inconclusive = mostly about -30% to -63%
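Protein mix (5X: 125 nM each GST-E1A, His-CtBP) was incubated with pinned compound 2 h at 37 deg C in dark, in 50 mM Tris pH 8.0 buffer with 300 mM NaCl. Glutathione donor and nickel acceptor beads followed; AlphaScreen signal read after 1 h.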
G9a inh: qHTS Assay for Inhibitors of Histone Lysine Methyltransferase G9a. Potency, µM (top dose mostly 102 µM), most hits filed as inhibitors. Histone-lysine N-methyltransferase EHMT2 (Homo sapiens), Q96KQ7. G9a H3K9 monomethylation, AlphaScreen, 2 h. 350,000 tested, 8.8% active; also: nearly all actives have a fitted effect of over 75% in size
Target sequence (Q96KQ7 913-1193 limits assumed): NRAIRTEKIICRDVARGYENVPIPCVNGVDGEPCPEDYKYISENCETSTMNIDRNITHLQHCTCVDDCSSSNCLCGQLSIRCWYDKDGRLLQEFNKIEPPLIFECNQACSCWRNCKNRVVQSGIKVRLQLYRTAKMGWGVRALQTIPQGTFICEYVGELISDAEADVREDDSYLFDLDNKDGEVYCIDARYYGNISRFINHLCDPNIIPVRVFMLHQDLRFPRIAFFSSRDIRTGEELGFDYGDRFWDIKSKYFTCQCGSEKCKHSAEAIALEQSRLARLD
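Signal arises when biotinylated H3K9 peptide, once monomethylated, bridges streptavidin donor and antibody-captured acceptor beads. Enzyme at 20 nM was preincubated 15 min with test compounds; peptide 500 nM and SAM 20 uM then reacted for 2 h.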
JMJD2A Tudor: qHTS Assay for Inhibitors of JMJD2A-Tudor Domain | Lysine-specific demethylase 4A (Homo sapiens), O75164 | AlphaScreen JMJD2A-Tudor / H3K4me3 peptide binding | Potency, µM (titrated, usually from 114 µM), usual class: inhibitors | 390,000 tested, 4.4% active | AID 504339, 2011; also: nearly all actives have a fitted effect of over 50% in size
A number is an active result; 0 = inactive; ? = inconclusive; - = no result given; [ ] = dose if it differs, or a comment. Unless noted, calls follow the shape of the dose curve; as a rule, active = well fitted inhibition curve with a large enough effect; inconclusive = small, poorly fitted or top-dose-only effect; inactive = no such curve, though single readings can be large or run the other way.

SMILES	BAZ2B block	HP1b chromo inh	Six1-Eya2 inh	CtBP-E1A blk	G9a inh	JMJD2A Tudor
COC(=O)c1c(C)[nH]c(C(=O)C(C)OC(=O)C2CC(=O)N(CCc3ccccc3)C2)c1C (stereo not drawn)	56.2µM	0	0	0	0[2.33 µM]	0
Cc1ccc(S(=O)(=O)N/N=c2\sc3ccccc3n2C)cc1	0	0	0	0	0.79µM	0
Cc1ccc(F)c(S(=O)(=O)NC(=O)C2(C)CCN2C(=O)CCC2CCCC2)c1 (stereo not drawn)	-	-	0	0	-	-
COc1ccccc1NC(=O)Cc1cccc2ccccc12	0	0	0	0	0[0.501 µM]	0
CNCC[C@H](Oc1ccccc1OC)c1ccccc1	-	-	-	-	0[21.5 µM]	-
Cc1ccc(CNC(=O)C(=O)NCC(c2ccc3c(c2)OCO3)N2CCOCC2)cc1 (stereo not drawn)	0	0	-	-	0	0
Cc1noc(C)c1C(=O)Nc1cccc(S(=O)(=O)N2CCCCC2)c1	0	0	0	0	0	0
CCCc1cc(=O)[nH]c(SCC(=O)N2CCN(c3ccccc3OC)CC2)n1	0	0	-	-	0	0
COc1ccc(-c2csc(NC(=O)CSCC(=O)Nc3cc(C)on3)n2)cc1OC	0	0	0	?	40µM	0
COc1ccc(CCN2CN(S(=O)(=O)c3ccccc3)c3nc4ccccc4nc32)cc1	0	0	0	0	?	0
Cc1ccc(S(=O)(=O)c2c(Nc3ccc(C)c(C)c3)sc(C(=O)c3ccc4c(c3)OCO4)c2N)cc1	0	0	-	-	0	0
Cc1cccc(CC(=O)Nc2cccc(-c3nc4cccnc4s3)c2)c1	0	0	-	-	0	0
O=C(CN1CCN(CC(=O)Nc2ccccc2Cl)CC1)Nc1ccc2c(c1)OCCO2	0	0	0	0	25.1µM	0[11.4 µM]
COc1ccc(NC(=S)N(C(C)C)C2CCN(C(C)C)CC2)cc1Cl	0	-	-	-	44.7µM	-
CCOC(=O)NNc1nncc2ccccc12	0	0	0	0	0[2.33 µM]	0
Cc1ccc(NC(=O)Cn2cc(C(=O)C3CCCCC3)c3ccccc32)c(C)c1	0	0	-	-	0	0
Cc1ccnc(SCC(=O)c2ccc(Br)cc2)c1C#N	0	0	0	0	50µM	?
Cc1cccc(OCCCC(=O)Nc2ccc(Br)cc2)c1	0	0	0	0	0	0
CCN(CC)C(=O)Cn1c(=O)n(Cc2ccc(C(=O)NCCCOC)cc2)c(=O)c2ccccc21	?	0	-	-	0	0
OC(COCc1ccccc1)CN1CCN(c2ccccc2)CC1 (stereo not drawn)	?	0	0	0	?	?
O=C(c1ccco1)N1CCN(C2CN(Cc3ccc([N+](=O)[O-])cc3)S(=O)(=O)C2)CC1 (stereo not drawn)	-	-	0	0	-	-
CCN1/C(=N\N)c2cccc3cccc1c23	7.9µM	?	?	0	0	7.9µM
C[C@@H]1O[C@@H](O[C@@H]2[C@@H](O)[C@H](OCCc3ccc(O)c(O)c3)O[C@H](CO)[C@H]2OC(=O)/C=C/c2ccc(O)c(O)c2)[C@H](O)[C@H](O)[C@H]1O	-	?	?	0	-	18µM
O=C(c1cccc([N+](=O)[O-])c1)c1ccccn1	0	0	0	-	-	0
O=C(NCc1ccco1)c1cc2c(s1)CSC2	50.1µM	50.1µM	?	0	?	31.6µM
CC(C)(C)c1ccc(C(=O)NC(=S)NNC(=O)c2cccs2)cc1	0	0	0	0	40µM	?
COc1cccc(/C=N/NC(=O)c2ccc(-c3ccccc3)cc2)c1O	0	0	0	0	0	0
O=S(=O)([O-])CCC[n+]1ccc(Oc2ccccc2)cc1	0	0	0	-	28µM	0
COc1cc(OC)cc(C(=O)NC(=S)NNC(=O)Cc2cccs2)c1	0	0	0	-	8.9µM	0
